59 compounds from PubChem BioAssay AID492972 (The Scripps Research Institute Molecular Screening Center, 2010) can be followed below.

The whole screen tested about 340,000 compounds, of which about 930 (0.27%) were called active.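 The calls were made as follows: active = inhibition above the screen-wide average of all tested compounds plus 3 SD (cut at about 25% in these data); inactive = the rest.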 The entries come from a sample that favours actives as a whole.

Platelet-activating factor acetylhydrolase IB subunit alpha1 (Homo sapiens), sequence (Q15102 whole entry, looked up): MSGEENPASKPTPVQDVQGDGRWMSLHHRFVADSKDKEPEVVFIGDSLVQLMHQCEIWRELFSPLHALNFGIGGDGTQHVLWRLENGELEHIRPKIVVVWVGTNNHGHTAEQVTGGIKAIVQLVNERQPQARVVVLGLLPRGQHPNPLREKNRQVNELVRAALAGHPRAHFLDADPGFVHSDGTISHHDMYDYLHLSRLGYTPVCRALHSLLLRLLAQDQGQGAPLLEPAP

This assay addresses Platelet-activating factor acetylhydrolase IB subunit alpha1 (Homo sapiens) (UniProt Q15102). The assay is described as follows: PAFAH1B3 enzyme inhibitors, primary screen, biochemical, fluorescence polarization, human (AID 492972).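 Also: 0% = enzyme with DMSO only and 100% = wells lacking PAFAH1B3 protein.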 Conditions: recombinant PAFAH1B3, FP-rhodamine probe, at 3.39 µM, hits give high values.
Turning to `O=C1C=C(NS(=O)(=O)c2ccccc2)C(=O)c2ccccc21`, the inhibition was 13.3% (inactive).

`O=C(N/N=C/c1sc(N2CCCCC2)nc1-c1cccs1)c1cccnc1`: the inhibition is 26.1% (active).

As to `O=C(NN=C1CCC(=NNC(=O)c2cccnc2)CC1)c1cccnc1`, the inhibition is 8.42% (inactive).

Consider `CCC(CO)Oc1cc(NC(=O)c2cccc(F)c2)c2ncn(C(C)C)c2c1` (centres undefined), for which the inhibition was -2.61% (inactive).

For `CN(CC(=O)NCc1ccc2c(c1)OCO2)CC(=O)Nc1ccc(F)c(F)c1F`, the inhibition is 7.36% (inactive).

`N#Cc1c(-c2ccc(Cl)cc2)c2c([nH]c1=S)CCCC2`: the inhibition was 2.52% (inactive).

In the case of `Cc1ccc(-c2noc(CNC(=O)c3ccoc3C)n2)cc1`, the inhibition was 7.91% (inactive).

For the compound `COc1cc2c(C(=O)N(C)c3cc(Cl)ccc3OC)cn(C)c(=O)c2cc1OC`, the inhibition is 6.3% (inactive).

For `c1ccc(CC2CCN(c3nc4ccccc4n4cnnc34)CC2)cc1`, the inhibition was -2.84% (inactive).

Consider `CN(N)c1nc(N2CCCC2)nc(N2CCCC2)n1`, for which the inhibition is -3.46% (inactive).

As for `COc1cc(NC(=O)COC(=O)c2ccc([N+](=O)[O-])s2)cc(OC)c1OC`, the inhibition was 23.3% (inactive).

For `Oc1cccc(/C=N/Nc2ccc(Cl)nn2)c1O`, the inhibition was 55.2% (active).

As for `COc1ccc(N2CCN(C3CCCCC3NS(=O)(=O)c3ccccc3)CC2)cc1` (centres undefined), the inhibition was 7.46% (inactive).

`O=C(Nc1ccc2ccccc2c1)Nc1ccc2snnc2c1`: the inhibition was -10.5% (inactive).

`Cc1ccc(S(=O)(=O)N2CCN(C(=O)Cc3sc(C)nc3-c3ccc(F)cc3)CC2)c(C)c1`: the inhibition is 4.17% (inactive).

As to `COc1ccc(C(=O)COC(=O)c2ccc([N+](=O)[O-])s2)cc1OC`, the inhibition is 33.9% (active).

Turning to `COCCNC(=O)Nc1ccc2nc(-c3ccco3)c(-c3ccco3)nc2c1`, the inhibition is 26.5% (active).

With `O=C(OCC(=O)N1CCN(c2ccccc2)CC1)c1ccc([N+](=O)[O-])s1`, the inhibition was 53.8% (active).

Take `COc1ccc(C(=O)OCC(=O)c2ccc(C)c(S(=O)(=O)N3CCOCC3)c2)cc1OC`: the inhibition was 14% (inactive).

With `O=P(c1ccc2c(c1)OCCO2)(N1CCOCC1)N1CCOCC1`, the inhibition was 6.13% (inactive).

Turning to `Cc1ccc(NC(=O)COc2ccc(/C=N\NC(=O)c3cccnc3)cc2)cc1C`, the inhibition is -9.46% (inactive).

With `Cc1cc2cc3c(N)[nH]nc3nc2cc1C`, the inhibition was 5.34% (inactive).

For the compound `COC(=O)C1=C(C)NC(=O)/C1=C/c1ccc(CNS(=O)(=O)c2ccc(C)cc2)o1`, the inhibition is 10.7% (inactive).

Take `CCN1C(=O)[C@H]2[C@@H](c3ccc(SC4CCCCC4)c(OC)c3)N[C@@](Cc3ccccc3)(C(=O)OC)[C@H]2C1=O`: the inhibition is -5.41% (inactive).

For the compound `COc1ccc(NC(=O)CCCC(=O)c2ccccc2)cc1`, the inhibition is -0.24% (inactive).

Take `CCN(CC)CCCC(C)n1c2nc(=O)[nH]c(=O)c-2nc2cc(Cl)ccc21` (centres undefined): the inhibition was 57.6% (active).

Regarding `O=C(NCc1cccnc1)c1ccc(CS(=O)(=O)c2ccc(Br)cc2)o1`, the inhibition is 2.95% (inactive).

Regarding `CN1CCN(/N=C2/C(=O)Nc3ccc([N+](=O)[O-])cc32)CC1`, the inhibition was 1.85% (inactive).

As for `S=C(NCCCc1ccccc1)Nc1ccc(Br)cc1`, the inhibition was 7.28% (inactive).

As to `Cc1cc(NC(=O)CCC(=O)N(CC(=O)NCC2CCCO2)c2ccccc2)no1` (centres undefined), the inhibition was -3.62% (inactive).

For the compound `O=C(CN1C(=O)NC2(CCCCCC2)C1=O)NC1CC1`, the inhibition is 8.06% (inactive).

As for `CNC(=S)N/N=C/c1cn(Cc2ccc(C)cc2)c2ccccc12`, the inhibition is 3.79% (inactive).

As for `COc1nc(Oc2ccc(=O)n(C)n2)nc(N(C)C)n1`, the inhibition is 4.35% (inactive).

As for `Cc1cccc(N=C2NC(=O)/C(=C/c3cn(C)c4ccccc34)S2)c1`, the inhibition was 31.3% (active).

For the compound `COc1ccc(N2CCN(C(=O)CN3C(=O)COc4ccccc43)CC2)cc1`, the inhibition is 3.49% (inactive).

With `Cn1cccc1/C=N/NC(=O)c1ccc(OC(F)(F)C(F)F)cc1`, the inhibition is 4.01% (inactive).

Consider `COc1ccccc1C(C)NC(=O)Cc1ccsc1` (centres undefined), for which the inhibition is 4.64% (inactive).

With `O=C(CN1CCN(C(=O)c2ccco2)CC1)Nc1ccc(Cl)c(C(F)(F)F)c1`, the inhibition is 8.31% (inactive).

Consider `COc1ccccc1C(=O)N(Cc1ccc(C)o1)C1CCS(=O)(=O)C1` (centres undefined), for which the inhibition is 4.66% (inactive).

As for `COc1ccc(NC(=O)C(Br)C(C)C)cc1` (centres undefined), the inhibition was 3.86% (inactive).

Regarding `CCOc1cccc(/C=N/N2C(=O)CSC2=S)c1O`, the inhibition is 13.7% (inactive).

`CCOC(=O)CNC(=O)CSc1ncccc1-c1nc2ccccc2[nH]1`: the inhibition is -4.22% (inactive).

With `Cc1ccc(C)c(S(=O)(=O)N2CCN(C(=O)Nc3ccccc3)CC2)c1`, the inhibition is 3.11% (inactive).

On to `O=C(c1cc2cc(Br)cc(Br)c2oc1=O)N1CCOCC1`, for which the inhibition was 0.41% (inactive).

Consider `Cc1ccc(S(=O)(=O)NNC(=O)Nc2cccc3ccccc23)cc1`, for which the inhibition is 3.24% (inactive).

`Clc1ccc(C=NC23CN4CN(CN(C4)C2)C3)cc1`: the inhibition was 0.87% (inactive).

Turning to `O=C(Nc1nnc(-c2ccccc2)o1)c1cccc(S(=O)(=O)N2CCOCC2)c1`, the inhibition was 4.84% (inactive).

On to `CCNS(=O)(=O)c1ccc(CCC(=O)N2CCN(c3cc(Cl)ccc3C)CC2)cc1`, for which the inhibition is 8.42% (inactive).

As to `CCOCCCN(C)C1CCN(C(=O)c2oc3ccccc3c2NC(=O)COc2cccc(C)c2)CC1`, the inhibition was 7.03% (inactive).

For `Cn1ncc2c(N3CCCCC3)nc(NCCCO)nc21`, the inhibition is 8.53% (inactive).

Turning to `O=C1CSC(=S)N1/N=C/c1ccc(O)c([N+](=O)[O-])c1`, the inhibition was 31.7% (active).

As to `COCCNC(=O)c1snc2ccc(Cl)cc12`, the inhibition was 8.07% (inactive).

`O=C(Cn1nc([N+](=O)[O-])nc1Br)NC1CCCCC1`: the inhibition is 11% (inactive).

As to `CCNC(=O)NNC(=O)C1CC(c2cccs2)=NO1` (centres undefined), the inhibition is 14.9% (inactive).

`CCC(CO)Oc1cc(NC(=O)c2cccc3ccccc23)c2ncn(C(C)C)c2c1` (centres undefined): the inhibition was -4.73% (inactive).

Consider `CC(NCC(=O)Nc1ccccc1C(=O)NC1CC1)c1ccccc1Cl` (centres undefined), for which the inhibition was 3.15% (inactive).

Take `CC(C)(C)OC(=O)N1CCC(C(=O)Nc2cccc(C(=O)NCCc3ccccc3)c2)CC1`: the inhibition was -4.3% (inactive).

In the case of `CCCS(=O)(=O)N1CCCC(C(=O)NCCN2CCCCC2C)C1` (centres undefined), the inhibition was -3.97% (inactive).

In the case of `Cc1cc(C(=O)N/N=C/c2ccc(O)c([N+](=O)[O-])c2)c(C)n1-c1ccc(F)cc1`, the inhibition is 9.16% (inactive).
